Reference: PubChem BioAssay
Several values for one entry are separate records, joined by “and”; a condition that tells them apart may be missing. Equal entries are not always repeated. Activity calls are given as the source filed them.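 How the source made its calls, unless noted: active means compounds whose cell count with miR-34 switched on is under 0.7 times the count with it off; inactive means the rest.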

Experiments:
[1] = sensitizers of A549 cells to miR-34 induction, primary screen, imaging, A549 dox-inducible miR-34, nuclei and caspase counts (AID 1347080); details: A549 miR-34 inducible, Hoechst nuclei count, 48 h
[2] = survival rescue of mitochondrial mutant cells in low glucose, primary screen, MELAS cybrids, Rieske KO mouse fibroblasts, CellTiter-Glo (AID 1508586;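 active means mean z-score across replicates of 1.96 or higher in either the MELAS or the Rieske mutant cell line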;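 further: z relative to plate mean and SD of compound and empty wells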)
[3] = viability rescue of complex I mutant cybrids, primary screen, cell-based, galactose medium, ATP luminescence (AID 1645843;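 active means z-score of at least 1.8 in each of two replicates, scored against plate mean and spread of sample wells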;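 further: positive z means more ATP and so rescue of galactose-driven cybrid death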); details: complex I mutant cybrid cells, 72 h, stronger effect = higher value
[4] = hESC survival regulators, cell-based (AID 493140; call rule not given here;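 further: cells exposed to compounds for four days before counting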); details: human embryonic stem cell survival screen; stronger effect = higher value
[5] = liver-stage malaria parasite growth inhibition, primary screen, cell-based, HepG2, luciferase luminescence, HepG2 viability (AID 624349; in the data active means parasite load remaining mostly below about 12%, no sharp cut-off; inactive means mostly above about 10%;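 further: 100% = mean of DMSO negative control wells on the same plate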); details: P. berghei liver stage in HepG2, luciferase luminescence, concentration not given here; parasite load remaining: stronger effect = lower value; viability: measured here: HepG2 viability without parasites
[6] = biological target: NAD(+) hydrolase SARM1 (Homo sapiens) (UniProt Q6SZW1); test: SARM1 TIR NADase inhibitors, cell lysate, NAD-Glo luminescence (AID 1508614;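 active means compound whose remaining NAD level is above about 45 nM, limit read from the data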); details: SAM-TIR HEK293T lysate NADase, at 1 µM, stronger effect = higher value
NAD(+) hydrolase SARM1 (Homo sapiens), sequence (Q6SZW1 whole entry, looked up, the tested form may be a part): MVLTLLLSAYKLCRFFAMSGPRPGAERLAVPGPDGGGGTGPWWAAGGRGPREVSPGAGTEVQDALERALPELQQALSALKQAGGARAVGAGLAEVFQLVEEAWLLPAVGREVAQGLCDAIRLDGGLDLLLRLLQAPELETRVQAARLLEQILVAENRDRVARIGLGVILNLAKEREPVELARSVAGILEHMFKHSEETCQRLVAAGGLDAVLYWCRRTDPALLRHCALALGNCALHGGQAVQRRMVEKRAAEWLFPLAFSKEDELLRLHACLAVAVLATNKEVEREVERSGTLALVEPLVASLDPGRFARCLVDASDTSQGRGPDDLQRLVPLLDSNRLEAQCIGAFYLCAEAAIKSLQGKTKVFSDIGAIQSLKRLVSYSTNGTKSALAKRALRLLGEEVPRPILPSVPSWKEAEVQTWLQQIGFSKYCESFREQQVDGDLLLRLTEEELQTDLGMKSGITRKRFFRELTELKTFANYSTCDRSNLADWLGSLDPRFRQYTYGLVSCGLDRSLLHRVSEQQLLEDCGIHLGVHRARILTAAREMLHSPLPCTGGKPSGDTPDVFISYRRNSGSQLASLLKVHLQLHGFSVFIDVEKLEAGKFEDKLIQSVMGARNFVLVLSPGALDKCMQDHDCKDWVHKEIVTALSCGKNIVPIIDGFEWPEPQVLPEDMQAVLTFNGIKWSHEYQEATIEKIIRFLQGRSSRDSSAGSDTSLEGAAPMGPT

[7] = biological target: Mitogen-activated protein kinase 7 (Homo sapiens) (UniProt Q13164); test: ERK5 transactivation activators in reporter cells, primary screen, cell-based, HTS (AID 1508626;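 active means luciferase signal above three times the same-plate solvent-only control wells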;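 further: luciferase driven by Gal4-ERK5 fusion binding five Gal4 sites before minimal TATA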); details: HeLa Gal4-ERK5 transactivation, 18 h, at 5 µM, stronger effect = higher value
Mitogen-activated protein kinase 7 (Homo sapiens), sequence (Q13164 whole entry, looked up, the tested form may be a part): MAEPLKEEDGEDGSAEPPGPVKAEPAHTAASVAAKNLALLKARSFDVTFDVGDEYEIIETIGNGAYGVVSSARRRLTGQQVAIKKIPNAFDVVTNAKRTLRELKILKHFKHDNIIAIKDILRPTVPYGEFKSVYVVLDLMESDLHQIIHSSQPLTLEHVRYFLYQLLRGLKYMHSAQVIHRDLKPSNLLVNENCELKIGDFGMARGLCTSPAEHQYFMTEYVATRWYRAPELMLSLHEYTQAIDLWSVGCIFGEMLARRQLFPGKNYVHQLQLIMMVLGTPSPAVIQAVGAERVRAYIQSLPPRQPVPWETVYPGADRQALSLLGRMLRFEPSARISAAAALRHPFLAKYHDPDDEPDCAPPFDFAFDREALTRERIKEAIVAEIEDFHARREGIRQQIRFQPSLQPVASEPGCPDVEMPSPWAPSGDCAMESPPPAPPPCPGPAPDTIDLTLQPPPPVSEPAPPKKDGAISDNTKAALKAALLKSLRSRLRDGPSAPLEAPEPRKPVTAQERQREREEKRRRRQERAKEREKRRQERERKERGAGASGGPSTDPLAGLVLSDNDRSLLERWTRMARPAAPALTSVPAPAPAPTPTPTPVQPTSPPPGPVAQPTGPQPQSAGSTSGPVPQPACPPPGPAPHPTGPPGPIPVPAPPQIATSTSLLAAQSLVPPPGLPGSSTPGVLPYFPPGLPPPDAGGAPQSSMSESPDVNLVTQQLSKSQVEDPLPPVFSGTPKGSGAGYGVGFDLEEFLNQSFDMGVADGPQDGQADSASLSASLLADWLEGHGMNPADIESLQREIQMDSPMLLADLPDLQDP

[8] = stronger effect = lower value, cell number ratio, induced over uninduced
[9] = measured here: relative caspase fold change +Dox/-Dox
[10] = measured here: total cells with miR-34 induction, stronger effect = lower value
[11] = measured here: total cells without miR-34 induction
[12] = MELAS cybrid survival, CellTiter-Glo 48 h, stronger effect = higher value
[13] = Rieske KO mouse fibroblast survival, CellTiter-Glo 72 h

Row | SMILES | fold change [1, 8] | fold change [1, 9] | cell count [1, 10] | cell count [1, 11] | z-score [2, 12] | z-score [2, 13] | fold change ([1]; stronger effect = lower value) | z-score [3] | survival [4] | parasite load remaining [5] | viability [5] [%] | remaining NAD [6] | luciferase signal [7]
1 | C=CC[C@@]1(O)CC[C@H]2[C@@H]3CCC4=CC(=O)CCC4=C3C=C[C@@]21C | 0.88 (inactive) | 0.451 | 7350 | 8350 | -0.295 (inactive) | -0.164 | – | – | – | – | – | – | –
2 | Cc1nc(-c2ccccn2)nc(NCCc2ccccc2)c1Cl | – | 0.693 | 3090 | 3170 | -0.0148 | 3.58 | 0.975 (inactive) | -2.29 (inactive) | – | – | – | – | –
3 | CC(Cc1ccccc1)NCCC(c1ccccc1)c1ccccc1 (stereo not given) | – | 0.226 | 3500 | 2580 | -0.835 (inactive) and -1.25 (inactive) | -0.134 and -0.319 | 1.36 (inactive) | -2.66 (inactive) | 2.25 (inactive) | 54.7% (inactive) | 77.6 | – | –
4 | C#C[C@@]1(O)C=C[C@H]2[C@@H]3CCC4=CC(=O)CC[C@@H]4[C@@H]3CC[C@@]21CC | 0.87 (inactive) | 1.21 | 7070 | 8120 | -0.518 (inactive) | 0.382 | – | – | – | – | – | – | –
5 | O=C1C[C@@H]2OCC=C3CN4CC[C@]56c7ccccc7N1[C@H]5[C@H]2[C@H]3C[C@H]46 | – | 1.24 | 10000 | 10800 | 0.997 (inactive) | 0.445 | 0.929 (inactive) | 0.365 (inactive) | – | 96.5% (inactive) | 226 | 10 nM (inactive) | 48 AU (inactive)
6 | O=C1CC[C@@]2(O)C3Cc4ccc(O)c5c4[C@@]2(CCN3CC2CC2)C1O5 (stereo not given in full) | – | 4.62 | 8340 | 9040 | 1.92 (inactive) | -1.89 | 0.922 (inactive) | – | – | – | – | – | –
7 | C/C=C/N1CC[C@]23CCCC[C@H]2[C@H]1Cc1ccc(O)cc13 | – | 1.04 | 9380 | 10400 | -1.07 (inactive) | -0.504 | 0.904 (inactive) | 0.26 (inactive) | – | 46.3% (inactive) | 104 | – | –
8 | Cc1c(N)nc(C(CC(N)=O)NCC(N)C(N)=O)nc1C(=O)NC(C(=O)NC(C)C(O)C(C)C(=O)NC(C(=O)NCCc1nc(-c2nc(C(=O)NCCC[S+](C)C)cs2)cs1)C(C)O)C(OC1OC(CO)C(O)C(O)[C@H]1OC1OC(CO)C(O)C(OC(N)=O)C1O)c1cnc[nH]1 (stereo not given in full) | 1.05 (inactive) | 0.471 | 3100 | 2960 | -0.352 (inactive) | -0.104 | – | – | – | – | – | – | –
9 | CC(C)(c1ccccc1)c1ccc(O)cc1 | – | 0.637 | 8850 | 9870 | 0.409 (inactive) | -0.32 | 0.897 (inactive) | 0.62 (inactive) | – | – | – | – | –
10 | Clc1ccc(C(Cn2ccnc2)OCc2c(Cl)cccc2Cl)c(Cl)c1 (stereo not given) | 0.876 (inactive) and 0.926 (inactive) | 1.06 and 1.05 | 8420 and 7330 | 9620 and 7910 | -0.214 (inactive) and 1.01 (inactive) | -1.26 and 0.334 | – | – | – | – | – | – | –
11 | NCCc1ccc(S(N)(=O)=O)cc1 | – | 0.315 | 9210 | 10400 | -0.0994 (inactive) | 0.0645 | 0.884 (inactive) | 0.495 (inactive) | – | – | – | – | –
12 | CCCC(=O)OCC[N+](C)(C)C | – | 0.999 | 10000 | 10700 | 0.357 (inactive) | 0.101 | 0.934 (inactive) | 0.43 (inactive) | – | 42.8% (inactive) | 107 | – | –
13 | CC1CC[C@H]2C(C)C(=O)O[C@@H]3O[C@@]4(C)CC[C@@H]1[C@]32OO4 (stereo not given in full) | 0.916 (inactive) | 0.744 | 6910 | 7540 | -0.427 (inactive) | 0.217 | – | – | – | – | – | – | –
14 | C[C@]12CCC(=O)C(O)=C1CC[C@@H]1[C@H]2CC[C@]2(C)C(=O)CC[C@@H]12 | – | 0.764 | 8100 | 9210 | -0.345 (inactive) | 0.332 | 0.879 (inactive) | – | – | – | – | – | –
15 | CCC1C(=O)OCC1Cc1cncn1C (stereo not given) | 0.926 (inactive) and 0.807 (inactive) and 0.899 (inactive) | 1.4 and 2.3 and 1.43 | 9120 and 8440 and 10400 | 9850 and 10500 and 11500 | -0.194 (inactive) and -0.728 (inactive) | -0.153 and 0.0525 | – | 1.16 (inactive) and 0.695 (inactive) | – | 38.7% (inactive) | 114 | – | –
16 | CC(=O)O[C@H]1CC[C@@]2(C)C(=CC[C@@H]3[C@@H]2CC[C@]2(C)C(=O)CC[C@@H]32)C1 | – | 1.2 | 9250 | 10400 | 0.711 (inactive) | -0.302 | 0.892 (inactive) | – | 0.583 (inactive) | 73.2% (inactive) | 93.1 | – | 56 AU (inactive)
17 | CC1=C(C(=O)Nc2ccccc2)SCCO1 | – | 0.79 | 8550 | 9880 | 0.971 (inactive) | -0.224 | 0.865 (inactive) | -0.385 (inactive) | – | – | – | – | –
18 | N#Cc1cnn(-c2ccc(Cl)cc2)c1N | – | 1.03 | 8030 | 9420 | -0.167 (inactive) | -0.085 | 0.852 (inactive) | 0.29 (inactive) | – | – | – | – | –
